We go through 29 compounds from PubChem BioAssay.

Each structure is given as a SMILES string. “And” between values parts separate entries of the source, which are not always exact repeats. Equal values may be shown once. The source made the active and inactive calls. Unless noted, no stated cut-off is given here; in the data, active means parasite load remaining mostly below about 12% (no sharp cut-off); inactive means mostly above about 10%.

One experiment in a line: inhibitors of polyQ protein aggregation (AID 1604). The conditions noted are these: polyglutamine-induced protein aggregation inhibition assay; stronger effect = higher value; tested at 2.5 µM.
In turn, `CC[C@@H](CO)NCCN[C@@H](CC)CO` came in with an inhibition of aggregation of 43.6%.

In turn, `O=C(O)CN(CC(=O)O)Cc1cc2c(-c3ccccc3C(=O)O)c3cc(CN(CC(=O)O)CC(=O)O)c(=O)cc-3oc2cc1O` displayed an inhibition of aggregation of 0%.

For the compound `CCN(CC)CCOc1ccc2c(c1)C(=O)c1cc(OCCN(CC)CC)ccc1-2`, the inhibition of aggregation was determined as 63.2%.

`CC(=O)NC(Cc1ccccc1)C(=O)O` (stereo not drawn) had an inhibition of aggregation of 85.9%.

In the case of `CC(C)=CCC/C(C)=C/CO`, the inhibition of aggregation was 60.6%.

`CC(=O)OCC(=O)[C@@]1(O)CCC2C3CCC4=CC(=O)CC[C@]4(C)C3[C@@H](O)C[C@@]21C` (stereo partly drawn) came in with an inhibition of aggregation of 66.2%.

A short description of a further experiment: enhancers of glutamate uptake in motor neurons, MN-1 cell line (AID 1612).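 Further: tested at 1 µM final; 0% = mean of DMSO vehicle wells on each plate; positive means more glutamate uptake than control and negative means less.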 The conditions noted are these: MN-1 motor neuron cells, stronger effect = higher value.
Take `CC[C@@H](CO)NCCN[C@@H](CC)CO`: the glutamate uptake change was -22.3%.

As for `O=C(O)CN(CC(=O)O)Cc1cc2c(-c3ccccc3C(=O)O)c3cc(CN(CC(=O)O)CC(=O)O)c(=O)cc-3oc2cc1O`, the glutamate uptake change worked out at 13.5%.

`CCN(CC)CCOc1ccc2c(c1)C(=O)c1cc(OCCN(CC)CC)ccc1-2`: the glutamate uptake change worked out at 22.5%.

Turning to `CC(=O)NC(Cc1ccccc1)C(=O)O` (stereo not drawn), the glutamate uptake change came out at 12.1%.

Take `CC(C)=CCC/C(C)=C/CO`: the glutamate uptake change was determined as 5.29%.

As to `CC(=O)OCC(=O)[C@@]1(O)CCC2C3CCC4=CC(=O)CC[C@]4(C)C3[C@@H](O)C[C@@]21C` (stereo partly drawn), the glutamate uptake change worked out at 16.2%.

A further experiment is described as follows: reducers of polyQ inclusions in PC12 cells, cell-based, NGF-treated PC12, GFPQ80 (AID 1614).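 Further: lower means fewer inclusions and 0 means no inclusions at all.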 The conditions noted are these: PC12 NGF-treated GFP-polyQ80 inclusion reduction.
Consider `CC[C@@H](CO)NCCN[C@@H](CC)CO`, for which the inclusion score came to 2.

As for `O=C(O)CN(CC(=O)O)Cc1cc2c(-c3ccccc3C(=O)O)c3cc(CN(CC(=O)O)CC(=O)O)c(=O)cc-3oc2cc1O`, the inclusion score is 0.

For the compound `CC(=O)NC(Cc1ccccc1)C(=O)O` (stereo not drawn), the inclusion score worked out at 2.

Regarding `CC(C)=CCC/C(C)=C/CO`, the inclusion score amounted to 2.

Turning to `CC(=O)OCC(=O)[C@@]1(O)CCC2C3CCC4=CC(=O)CC[C@]4(C)C3[C@@H](O)C[C@@]21C` (stereo partly drawn), the inclusion score worked out at 2.

The nature of a further experiment: suppressors of polyglutamine aggregation in yeast, 75Q-TubH (AID 1616). The conditions noted are these: S. cerevisiae 75Q-TubH polyglutamine aggregation suppression; stronger effect = higher value.
For `CC[C@@H](CO)NCCN[C@@H](CC)CO`, the aggregation suppression score is 1.18.

`O=C(O)CN(CC(=O)O)Cc1cc2c(-c3ccccc3C(=O)O)c3cc(CN(CC(=O)O)CC(=O)O)c(=O)cc-3oc2cc1O`: the aggregation suppression score came out at 0.687.

Consider `CCN(CC)CCOc1ccc2c(c1)C(=O)c1cc(OCCN(CC)CC)ccc1-2`, for which the aggregation suppression score was 1.61.

Regarding `CC(=O)NC(Cc1ccccc1)C(=O)O` (stereo not drawn), the aggregation suppression score came out at 1.23.

In turn, `CC(C)=CCC/C(C)=C/CO` yielded an aggregation suppression score of 1.02.

Compound `CC(=O)OCC(=O)[C@@]1(O)CCC2C3CCC4=CC(=O)CC[C@]4(C)C3[C@@H](O)C[C@@]21C` (stereo partly drawn) returned an aggregation suppression score of 0.966.

Another experiment in a line: hESC survival regulators, cell-based (AID 493140; call rule not given here;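 further: cells exposed to compounds for four days before counting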). The conditions noted are these: human embryonic stem cell survival screen; stronger effect = higher value.
Take `COc1cc(N)c(Cl)cc1C(=O)NC1CCN(CCCOc2ccc(F)cc2)CC1OC` (stereo not drawn): the survival is 0.75 (inactive).

For `C[C@@]12C(=O)OC(=O)[C@]1(C)C1CCC2O1`, the survival is 0.417 (inactive).

As to `C[N+](C)(C)CCCCCCCCCC[N+](C)(C)C`, the survival is 4 (inactive).

In the case of `CC(O)Cn1cnc2c1c(=O)n(C)c(=O)n2C` (stereo not drawn), the survival was 7 (inactive).

For the compound `CN(C)CCCOc1nn(Cc2ccccc2)c2ccccc12`, the survival is 9 (inactive).

In the case of `NC(=O)c1cc[n+](CC2=C(C(=O)[O-])N3C(=O)[C@@H](NC(=O)Cc4cccs4)[C@H]3SC2)cc1`, the survival was 16 (inactive).

In the case of `CC1=C(/C=C/C(C)=C/C=C/C(C)=C/C(=O)Nc2ccc(O)cc2)C(C)(C)CCC1`, the survival is 116 (inactive).

For the compound `CC(O)(P(=O)(O)O)P(=O)(O)O`, the survival is 4.67 (inactive).

Another experiment is described as follows: liver-stage malaria parasite growth inhibition, primary screen, cell-based, HepG2, luciferase luminescence, HepG2 viability (AID 624349).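 Further: 100% = mean of DMSO negative control wells on the same plate.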 The conditions noted are these: P. berghei liver stage in HepG2, luciferase luminescence, concentration not given here; parasite load remaining: stronger effect = lower value; viability: measured here: HepG2 viability without parasites.
The term viability denotes a read-out of living cells in per cent, often relative to untreated cells. For the compound `COc1cc(N)c(Cl)cc1C(=O)NC1CCN(CCCOc2ccc(F)cc2)CC1OC` (stereo not drawn), the viability came out at 81.1% and the parasite load remaining was 96.4% (inactive).

For `O=C(OOC(=O)c1ccccc1)c1ccccc1`, the parasite load remaining was 39% (inactive) and the viability came out at 82.1%.

With `C[N+](C)(C)CCCCCCCCCC[N+](C)(C)C`, the viability is 80.8% and 105% and 148%; the parasite load remaining was 84.1% (inactive) and 61.8% (inactive) and 73.4% (inactive).

With `CC[C@@H](CO)NCCN[C@@H](CC)CO`, the viability is 73% and 99%; the parasite load remaining was 80.8% (inactive) and 73.3% (inactive).

Regarding `O=C(O)CN(CC(=O)O)Cc1cc2c(-c3ccccc3C(=O)O)c3cc(CN(CC(=O)O)CC(=O)O)c(=O)cc-3oc2cc1O`, the viability came to 73.2% and the parasite load remaining was 107% (inactive).

For the compound `CC1=C(C/C=C(\C)CCC[C@H](C)CCC[C@H](C)CCCC(C)C)C(=O)c2ccccc2C1=O`, the viability turned out to be 93.1% and the parasite load remaining is 21.8% (inactive).

Consider `OCCc1ccccc1`, for which the parasite load remaining is 52.9% (inactive) and the viability was determined as 121%.

In the case of `O=C1c2ccccc2C(=O)C1c1ccc(Br)cc1`, the parasite load remaining is 54.8% (inactive) and the viability worked out at 105%.

As for `CCOC(=O)c1ccc(O)cc1`, the parasite load remaining is 75.1% (inactive) and the viability was determined as 94.6%.

For `Cc1cc(C(C#N)c2ccc(Cl)cc2)c(Cl)cc1NC(=O)c1cc(I)cc(I)c1O` (stereo not drawn), the viability amounted to 94.5% and the parasite load remaining was 10.9% (inactive).

On to `CC(C)CCCC(C)N` (stereo not drawn), for which the parasite load remaining was 30.8% (inactive) and the viability worked out at 90%.

`NCCNCCNCCN`: the parasite load remaining is 41.3% (inactive) and the viability came to 163%.

For `CC(O)Cn1cnc2c1c(=O)n(C)c(=O)n2C` (stereo not drawn), the viability is 89% and the parasite load remaining was 123% (inactive).

In the case of `CC(=O)NCc1c(I)c(NC(C)=O)c(I)c(C(=O)O)c1I`, the viability is 74.1% and 92.4%; the parasite load remaining was 120% (inactive) and 34.8% (inactive).

`CCN(CC)CCOc1ccc2c(c1)C(=O)c1cc(OCCN(CC)CC)ccc1-2`: the viability was 84.5% and 89%; the parasite load remaining is 151% (inactive) and 24.6% (inactive).

As for `CCCCCCCCCCOc1cc2c(=O)c(C(=O)OCC)c[nH]c2cc1OCC`, the viability was found to be 101% and the parasite load remaining was 0.015% (active).

Turning to `NC(=O)c1cc[n+](CC2=C(C(=O)[O-])N3C(=O)[C@@H](NC(=O)Cc4cccs4)[C@H]3SC2)cc1`, the parasite load remaining is 91.4% (inactive) and the viability was found to be 73.4%.

`O=C(Nc1ccc(C(=O)O)c(O)c1)c1ccccc1`: the parasite load remaining was 47.9% (inactive) and the viability was 101%.

Take `CC(C)=CCC/C(C)=C/CO`: the parasite load remaining was 123% (inactive) and the viability worked out at 71.1%.

For `CC1=C(/C=C/C(C)=C/C=C/C(C)=C/C(=O)Nc2ccc(O)cc2)C(C)(C)CCC1`, the parasite load remaining is 39.4% (inactive) and the viability was determined as 108%.

`O=C1OC2(c3ccc(O)cc3Oc3cc(O)ccc32)c2ccccc21`: the viability is 92.3% and the parasite load remaining is 58.1% (inactive).

In the case of `COc1cc(C(=O)NCCCCCC(=O)O)cc(OC)c1OC`, the parasite load remaining was 48.5% (inactive) and the viability was determined as 104%.

In the case of `OC1C(O)C(O)C(O)C(O)C1O` (stereo not drawn), the viability turned out to be 104% and the parasite load remaining was 41.7% (inactive).

As to `Nc1nc(Cl)nc2c1ncn2[C@@H]1O[C@H](CO)[C@@H](O)[C@@H]1F`, the viability came out at 84% and the parasite load remaining is 11.2% (inactive).

With `CC(O)(P(=O)(O)O)P(=O)(O)O`, the viability was 97.4% and 110% and 90%; the parasite load remaining was 84.2% (inactive) and 72.4% (inactive) and 27.7% (inactive).

Consider `CC(=O)OCC(=O)[C@@]1(O)CCC2C3CCC4=CC(=O)CC[C@]4(C)C3[C@@H](O)C[C@@]21C` (stereo partly drawn), for which the viability is 73.9% and 90.3%; the parasite load remaining is 123% (inactive) and 70.8% (inactive).
